Only some compounds are listed: those with a hit (about 12% of all), similar ones and a draw of the others.
WT yeast gro inh = growth inhibition of WT yeast, mitochondrial fusion screen; AID 1362; mitochondrial fusion phenotypic screen, WT strain; inhibition, % at 10 µM; hit rate 2.1% among 190,000; in the data active = inhibition above about 58%; tested in S. cerevisiae
KCC2 mod = modulators of human KCC2 chloride dependent transport. hit rate 2.2% among 190,000. B-score of Tl+ flux slope (higher = more flux/activation; lower = inhibition) at 10 µM. KCC2 cells, thallium flux FluoZin-2 fluorescence. AID 1456. Q9H2X9;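 active = thallium flux slope and its plate-corrected score both differing from the plate sample mean at a set confidence after two filtering rounds, in either direction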;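 also: slope of fluorescence scaled to starting intensity during 10 to 20 s after thallium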
Lmaj promast = inhibitors of Leishmania major promastigote growth. inhibition, % at 10 µM. AID 1063. hit rate 9% among 200,000. Leishmania major promastigotes, resazurin fluorescence viability; in the data active = inhibition above about 50%;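 also: promastigotes grown with compound for 44 hours at 28 °C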
ROMK primary = human ROMK K+ channel modulation, primary screen. P48048. Tet-inducible ROMK, thallium flux fluorescence; actives lie on both sides. B-score at 10 µM. hit rate 2% among 130,000;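 active = signal ratio slope over the read window, or its plate-corrected B-score, at least 3 SD from the plate mean, either direction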;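 also: B-score of the F/F0 ratio slope over 7 to 12 s after thallium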
Insulin prom up = MIN6 insulin promoter up-regulation | MIN6 insulin promoter-GFP reporter, high-content imaging; active compounds read high | z-score at 5 µM | hit rate 0.3% among 190,000;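 active = z-score above 3 at 5 µM with at least 500 cells counted in the well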
Insulin prom inh = TRM-6 insulin promoter activity inhibition | inhibition, % at 2 µM | hit rate 0.9% among 130,000 | TRM-6 cells (human fetal islet line), insulin promoter-eGFP reporter, imaging; reporter expression induced with tamoxifen;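 active = inhibition above the mean plus 3 SD, with well images judged a real hit on visual review, cut at about 60% in these data, passing the limit was not always enough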
A number is an active result; - = inactive; ? = inconclusive; . = not tested or not shown.

SMILES | WT yeast gro inh | KCC2 mod | Lmaj promast | ROMK primary | Insulin prom up | Insulin prom inh
O=C(CSc1nc(-c2ccco2)cc(C(F)(F)F)n1)Nc1ccc(C(=O)N2CCOCC2)cc1 | - | - | - | . | - | -
CCOC(=O)C(=O)NN=C(c1ccccc1)c1ccccc1 | . | - | . | . | . | .
CS(=O)(=O)c1ccc(N2CCOCC2)c(S(C)(=O)=O)c1 | - | - | - | . | - | -
O=C(NCCC1=CCCCC1)C(=O)NCC(c1ccco1)N1CCN(c2ccc(F)cc2)CC1 (stereo not drawn) | - | - | 80 | - | - | -
CCSC1=NC(=O)/C(=C2/C=Cc3ccccc3N2CC)S1 | - | . | - | - | - | -
COCCn1c(=NC(=O)c2ccc(S(=O)(=O)N3CCCc4ccccc43)cc2)sc2cc(S(C)(=O)=O)ccc21 | - | - | 99.9 | - | - | -
CCOC(=O)N/N=C(/C)c1ccc([N+](=O)[O-])o1 | - | - | 96.1 | . | - | -
O=C1CC(c2ccccc2)Sc2nc3ccccc3n21 (stereo not drawn) | - | - | - | - | - | -
CCCCNC(=O)c1cc2c(-c3ccc(Cl)cc3)nn(C)c2s1 | - | . | - | . | - | .
Cc1ccc(C(=O)c2cn[nH]c2-c2cc(Cl)ccc2O)cc1 | - | . | 98 | - | - | -
COc1ccccc1N1CCN(C/C(O)=C(\C#N)c2nc(-c3ccccc3)cs2)CC1 | - | - | - | . | 3.2 | -
CSc1cc(-c2ccc(Cl)cc2)c(C(=O)NN)s1 | - | - | - | . | . | -
COc1cc(C=O)cc(Br)c1OCC(N)=O | - | - | - | - | - | .
O=C(NC(=S)N(CCc1ccccc1)CCc1ccccc1)c1ccco1 | - | 44 | 95 | . | - | .
CC1(C)CC(=O)C2=C(C1)OC(N)=C(C#N)C2c1cn(-c2ccccc2)nc1-c1ccc(F)cc1 (stereo not drawn) | - | - | 66 | . | - | .
COc1ccc(C2CC(C(F)(F)F)n3nc(C(=O)NCCCn4ccnc4)cc3N2)cc1OC (stereo not drawn) | - | . | - | . | - | .
Cc1nn(-c2ccccc2)c(C)c1/C=N/NC(=O)c1cc(-c2ccccc2)n[nH]1 | - | . | 88 | . | - | -
Brc1ccc(Sc2cnc3ccccc3n2)cc1 | - | - | - | - | - | -
COc1ccc2cc(C(N)=O)/c(=N/NC(=O)c3ccco3)oc2c1 | - | - | - | - | - | -
Cc1oc(-c2cccc(Cl)c2)nc1CN1CCCC(C(=O)NCCCN2CCOCC2)C1 (stereo not drawn) | - | . | 101 | - | . | -
CC(=O)N=c1sc2ccccc2n1C | - | - | - | . | - | .
O=C(O)C1C2C=CC(C2)C1C(=O)NCc1ccccn1 (stereo not drawn) | - | - | - | - | - | -
CC12COC3(C(=O)NCCc4ccccc4)CC1CCC32C (stereo not drawn) | - | - | - | - | - | -
CCOc1ccc2nc3sc(C(=O)N4CCOCC4)c(N)c3cc2c1 | - | . | 93 | - | - | -
CCOc1ccc(C(=O)NCC(=O)OCC(=O)N2CCCCC2)cc1 | - | - | - | 0.95 | - | -
SMILES | WT yeast gro inh | KCC2 mod | Lmaj promast | ROMK primary | Insulin prom up | Insulin prom inh
CC(C)(C)NS(=O)(=O)c1ccc(NS(=O)(=O)Cc2ccccc2)cc1 | - | . | - | . | - | -
CCOc1ccc(/C=N/NC(=O)C(C)N(c2ccc(OC)cc2)S(C)(=O)=O)cc1 (stereo not drawn) | - | - | - | - | - | .
Cc1cccc2sc(NNC(=O)c3ccc4c(c3)OCCO4)nc12 | - | - | - | - | 3.4 | -
Cc1cc(C)cc(N(CC(=O)Nc2ccccc2)C2=NC3CS(=O)(=O)CC3S2)c1 (stereo not drawn) | - | - | 64 | - | - | -
O=[N+]([O-])c1ccc(S(=O)(=O)Nc2ccc(-c3csc(-c4ccccc4)n3)cc2)cc1 | 95.4 | . | - | . | - | -
CC(C)(C)c1ccc(C2(C)NC(=O)N(CC(=O)Nc3ccc4c(c3)OCO4)C2=O)cc1 (stereo not drawn) | - | . | 77 | - | - | -
CCC(C)Nc1c([N+](=O)[O-])cc(C)cc1[N+](=O)[O-] (stereo not drawn) | 67 | . | - | . | . | -
CCCCOc1ccc(C(=O)Nc2ccc(N3CCN(C)CC3)cc2)cc1 | - | - | 63 | . | - | -
O=C1/C(=C/c2ccccc2[N+](=O)[O-])COc2ccccc21 | - | - | 99.6 | - | - | .
COc1ccc(NC(=S)Nc2cc(-c3ccccc3)[nH]n2)cc1Cl | 66 | . | - | . | - | -
[N-]=[N+]=CC(=O)C(Cc1ccccc1)N1C(=O)c2ccccc2C1=O (stereo not drawn) | - | - | - | . | - | -
CCCCOC(=O)Cn1c(=N)n(CCN2CCOCC2)c2ccccc21 | . | . | - | . | . | -
CN1CCC(OC(=O)c2cccc(Cl)c2)CC1 | - | - | - | - | - | .
OCCSc1nnc(Nc2ccccc2)s1 | - | . | - | - | - | .
COc1cccc(CN(C)CC(=O)Nc2cccc(S(N)(=O)=O)c2)c1OC | - | - | 88 | - | - | -
COc1ccc(C)cc1-n1nnnc1SCc1nc2ccccc2s1 | - | - | 82.5 | . | - | .
COc1ccc(Cc2nc3c4c(ncn3n2)Oc2ccc3ccccc3c2C4c2ccc(OC)c(OC)c2)cc1 (stereo not drawn) | - | - | - | . | - | .
CC(=O)c1cccc(NC(=S)NC(=O)c2cccc(C)c2)c1 | - | 8.4 | 51 | . | - | -
OC(CNCCc1ccc(C(F)(F)F)cc1)COc1ccc2ccccc2c1 (stereo not drawn) | - | - | 99 | - | - | -
COc1ccc(C(=O)C2CCCN(Cc3cccn3-c3ccccn3)C2)c(OC)c1 (stereo not drawn) | - | - | 92 | - | . | .
CC(C)CC(/C(O)=C(\C#N)c1nc2ccccc2[nH]1)N1C(=O)c2ccccc2C1=O (stereo not drawn) | - | - | 65 | - | - | .
CC(Oc1ccccc1)c1ccnc(N)n1 (stereo not drawn) | - | - | - | - | - | .
CCC(C)NCCOCCOc1ccc(Br)cc1 (stereo not drawn) | - | - | 89 | - | . | .
CCCCn1c(=O)[nH]c(=O)c2c1nc(-c1ccncc1)n2CCOC | - | - | - | . | - | -
Cn1c(=N)n(CC(O)c2cccc3ccccc23)c2ccccc21 (stereo not drawn) | - | - | 102 | . | - | -
SMILES | WT yeast gro inh | KCC2 mod | Lmaj promast | ROMK primary | Insulin prom up | Insulin prom inh
O=C1N/C(=C/c2ccc(Br)cc2)C(O)=C1C=NCc1ccccc1 | - | - | 79 | . | - | -
Cc1cccc(N2C(=O)CC(N3CCN(c4cccc(C(F)(F)F)c4)CC3)C2=O)c1 (stereo not drawn) | - | - | - | . | - | -
COc1cccc(NC(=O)CNS(=O)(=O)c2ccc3nc(C)sc3c2)c1 | - | . | - | - | - | -
CC(C)c1ccc(NC(=S)N2CCN(Cc3ccccc3)CC2)cc1 | - | - | 86 | - | - | .
COc1cc(C(=O)NCCC(=O)NC(C)C)cc(OC)c1OC | - | - | - | - | - | -
Cc1cccc(S(=O)(=O)Nc2nc3ccccc3nc2NCc2ccc3c(c2)OCO3)c1 | - | - | - | . | - | .
CC(CCc1ccccc1)NC(=O)CCN1N=C(c2ccccc2)CCC1=O (stereo not drawn) | - | - | - | . | - | -
CCOC(=O)c1cc(C(C)C)sc1NC(=O)COC(=O)CCS(=O)(=O)c1ccccc1 | - | - | - | - | - | 60
Cc1nc2ccccc2n1/N=C/c1ccc([N+](=O)[O-])s1 | 80.2 | - | 100.4 | - | - | -
CC1C/C(=C/c2ccccn2)C(=O)/C(=C/c2ccccn2)C1 (stereo not drawn) | 86.6 | - | 100.4 | -4.69 | - | ?
